Screening results deposited in PubChem by National Center for Advancing Translational Sciences (NCATS).
A selection: hits, their analogues and other compounds. The true share with any hit is near 10%.
JMJD2A Tudor = JMJD2A Tudor domain (human) inhibition. O75164. AlphaScreen JMJD2A-Tudor / H3K4me3 peptide binding. Potency, µM (series often up to 114 µM), actives largely listed as inhibitors. 390,000 compounds, 4.4% hits; also: nearly all actives have a fitted effect of over 50% in size
G9a block = blocks human histone lysine methyltransferase G9a; G9a H3K9 monomethylation, AlphaScreen, 2 h; 350,000 compounds, 8.8% hits; Potency, µM (titrated, usually from 102 µM), actives largely listed as inhibitors; also: nearly all actives have a fitted effect of over 75% in size
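Methyltransferase reactions run at room temperature for 2 h (20 nM enzyme, 500 nM biotin-H3K9 peptide, 20 uM SAM) after a 15 min compound preincubation; product detected by AlphaScreen beads and anti-H3K9me1 antibody.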
Six1-Eya2 blk = Six1/Eya2 interaction inhibition. Q15475+O00167. 360,000 compounds, 0.56% hits. AlphaScreen GST-Six1/His-Eya2 binding, biochemical; stronger effect = lower value. activity change, % (no concentration beside the values); in the data active = activity change below about -65%; inconclusive = mostly about -30% to -63%
Target sequence (O00167 whole entry, looked up): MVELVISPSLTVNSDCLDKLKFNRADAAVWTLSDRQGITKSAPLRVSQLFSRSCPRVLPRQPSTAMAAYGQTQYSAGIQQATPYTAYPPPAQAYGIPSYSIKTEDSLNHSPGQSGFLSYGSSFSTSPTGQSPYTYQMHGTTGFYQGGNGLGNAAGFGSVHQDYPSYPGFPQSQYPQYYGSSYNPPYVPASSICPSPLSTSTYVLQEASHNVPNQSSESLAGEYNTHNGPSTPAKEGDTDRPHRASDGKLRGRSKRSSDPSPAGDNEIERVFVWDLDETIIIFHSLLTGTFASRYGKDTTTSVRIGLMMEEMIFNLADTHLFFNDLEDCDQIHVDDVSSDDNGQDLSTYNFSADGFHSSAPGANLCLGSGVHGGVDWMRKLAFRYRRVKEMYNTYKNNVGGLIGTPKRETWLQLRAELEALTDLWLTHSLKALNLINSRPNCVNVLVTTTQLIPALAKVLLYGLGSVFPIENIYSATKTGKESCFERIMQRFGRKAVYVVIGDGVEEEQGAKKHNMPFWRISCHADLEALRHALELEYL
Target sequence (Q15475 whole entry, looked up): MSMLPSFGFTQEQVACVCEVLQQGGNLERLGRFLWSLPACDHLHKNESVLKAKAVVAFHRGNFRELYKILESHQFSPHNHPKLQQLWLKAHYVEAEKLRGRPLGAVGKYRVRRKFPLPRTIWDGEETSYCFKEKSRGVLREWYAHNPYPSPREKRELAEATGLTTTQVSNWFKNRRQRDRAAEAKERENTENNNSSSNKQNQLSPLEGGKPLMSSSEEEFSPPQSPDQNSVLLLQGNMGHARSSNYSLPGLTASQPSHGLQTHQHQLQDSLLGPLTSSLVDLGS
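Six1/Eya2 binding was read as AlphaScreen signal after compounds were pinned into GST-Six1 plus His-tagged Eya2 (5X stock 250/500 nM) in pH 8.0 Tris/NaCl/TCEP buffer, beads added, then incubated 1 h, 37 C, dark.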
HP1b chromo inh = HP1-beta chromodomain-methylated histone interaction inhibition | AlphaScreen HP1-beta / biotin-H3K9me3 peptide binding | Potency, µM (doses to about 114 µM), usual class: inhibitors | 390,000 compounds, 0.56% hits | AID 540317; also: nearly all actives have a fitted effect of over 70% in size
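HP1-beta protein (50 nM final) preincubated 30 min at room temperature with biotinylated H3(1-18)K9me3 peptide (50 nM) in PBS pH 7.4, 0.01% Tween-20, then compound added for 30 min. AlphaScreen streptavidin donor/nickel chelate acceptor beads (10 ug/mL final), 30 min dark, luminescence read.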
BAZ2B inh = inhibitors of human BAZ2B bromodomain; AlphaScreen BAZ2B-H3K14Ac peptide displacement; 360,000 compounds, 4.4% hits; Q9UIF8; Potency, µM (titrated, usually from 114 µM), actives largely listed as inhibitors; also: nearly all actives have a fitted effect of over 60% in size
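In this displacement format the biotinylated H3(5-23) peptide acetylated at Lys14 serves as ligand at 50 nM, with BAZ2B at 50 nM in PBS pH 7.4 containing 0.01% Tween-20. Donor and acceptor beads are 10 ug/mL final.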
CtBP-E1A inh = CtBP/E1A binding inhibition | AlphaScreen GST-E1A/His-CtBP binding, 1536-well; stronger effect = lower value | activity change, % (test concentration not listed) | 340,000 compounds, 0.49% hits | AID 651724; in the data active = activity change below about -65%; inconclusive = mostly about -30% to -63%
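GST-E1A and His-tagged CtBP (125 nM each as 5X stock) were preincubated with pin-transferred compound for 2 h at 37 °C in the dark, then glutathione donor and nickel acceptor beads were added for 1 h before AlphaScreen reading.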
A number is an active result; - = inactive; ? = inconclusive; . = no result given; [ ] = another dose, or the depositor's remark. Unless noted, calls follow the shape of the dose curve; as a rule, active = well fitted inhibition curve with a large enough effect; inconclusive = small, poorly fitted or top-dose-only effect; inactive = no such curve, though single readings can be large or run the other way.

SMILES | JMJD2A Tudor | G9a block | Six1-Eya2 blk | HP1b chromo inh | BAZ2B inh | CtBP-E1A inh
COCCn1c(=O)c(CCc2ccccc2)nc2cnc(OCc3ccccc3)nc21 | . | -[0.501 µM] | . | . | . | .
COc1cccc(C2NC(CCSC)(C(=O)O)C3C(=O)N(C(C)C)C(=O)C23)c1O (configuration not stated) | - | ? | - | - | 40µM | -
Cc1ccc2oc3c(c(=O)c2c1)C(c1ccc(F)cc1)N(CCCN1CCOCC1)C3=O (configuration not stated) | . | 45µM | . | . | - | .
Cc1ccc([N+](=O)[O-])cc1S(=O)(=O)N1CCCC1 | - | ? | - | - | - | -
S=C1NCCc2ccc(Cl)cc2C1c1ccccc1Cl (configuration not stated) | ? | ? | - | - | 44.7µM | -
COc1ccc(-c2cn3c(C)c(C(=O)Nc4cccc(C)n4)sc3n2)cc1 | - | 10µM | - | - | - | -
Cc1ccc(S(=O)(=O)Nc2cccc3ccc(C)nc23)cc1 | - | . | . | . | . | .
Cc1ccc(NC(=O)C2(c3ccccc3)CCOCC2)cc1 | 50.1µM | - | - | - | - | -
COC(=O)c1ccc(Cl)cc1NC(=O)NC(C)c1c(-n2cccc2)sc(C)c1C (configuration not stated) | - | - | . | - | - | .
Cc1ccc(C(CCN(Cc2ccccc2)C(=O)c2ccco2)c2ccco2)cc1 (configuration not stated) | 20µM | 50µM | - | - | 32µM | -
Cc1ccc(-c2cc(C(=O)N3CCOCC3)c3ccccc3n2)o1 | - | . | - | - | . | -
COc1ccc(CNC(=O)Cc2c(C)c3cc4c(C)coc4c(C)c3oc2=O)cc1OC | - | - | . | - | - | .
Cc1ccc(-c2cc(C(=O)N3CCN(c4ncccn4)CC3)c3cc(Br)ccc3n2)o1 | 35µM | ? | - | ? | ? | -
Cc1cc(C)n(-c2nnc(C)n2N)n1 | ? | 50µM | - | - | - | -
NNC(=O)C(=O)Nc1ccc(O)cc1 | - | 16µM | - | - | - | .
COc1cc2c(cc1Cl)/C(=C\CCN(C)C)c1ccccc1S2 | ? | ? | - | ? | ? | -
COCCCNC(=S)N/N=C/c1ccc(OC)cc1 | - | . | - | - | - | -
O=C1c2ccccc2C(=O)N1c1ccc(O)cc1 | - | . | . | - | . | .
CCCCCOC(=O)c1[nH]c2c(c1C)C(=O)C(C(=O)OC)C(C)C2 (configuration not stated) | 14.1µM | ? | - | - | - | -
O=C(CSCc1cc(=O)c2cc(F)ccc2[nH]1)Nc1ccccc1Cl | - | - | . | - | - | .
COc1ccc(N2CCCn3c2nc2c3c(=O)n(CCCc3ccccc3)c(=O)n2C)cc1 | . | 10µM | . | . | ? | .
O=C(NNc1nc(-c2ccc(Br)cc2)cs1)c1ccco1 | - | 28µM | - | - | - | -
S=c1[nH]nc(-c2ccco2)n1/N=C/c1ccc(Cl)cc1Cl | 40µM | ? | - | - | ? | -
COc1ccccc1/C=C1/C(=O)ON=C1C | - | -[12.7 µM] | - | - | - | -
Cc1ccc(NC(=O)C2C3C=CC4(O3)C2C(=O)N(CCCN2CCOCC2)C4C(=O)NC2CCCCC2)cc1Cl (configuration not stated) | - | ? | - | - | - | -
SMILES | JMJD2A Tudor | G9a block | Six1-Eya2 blk | HP1b chromo inh | BAZ2B inh | CtBP-E1A inh
CCOC(=O)c1c(C)n(-c2ccc(C)cc2)c2ccc(O)c(CN(C)C)c12 | ? | 45µM | - | - | ? | -
Cc1ccc(OCCOCCN2CCCC2)c(Br)c1 | 28µM | 35µM | - | ? | 56µM | -
Cc1ccc(CN2CCN(/N=C/c3cc(Br)cc(Br)c3O)CC2)c(C)c1 | - | 40µM | - | - | - | -
Cc1cccc(Cn2c(SCc3ccc(C(=O)NCCc4ccccc4)cc3)nc3cccnc32)c1 | - | - | . | - | - | .
CCOC(=O)C1=C(C)N(c2ccc(C)cc2)C(=O)/C1=C\c1cccs1 | 13µM | . | - | ? | 10µM | -
CC(c1ccc(O)cc1)(c1ccc(O)cc1)c1ccc(CCBr)cc1 | - | 79µM | - | - | ? | .
COC(=O)/C(=C1/Oc2ccc(C(C)(C)C)cc2S1)C(F)(F)F | - | - | - | - | - | -
CCOc1ccc(C(=O)/C=C/c2cn(CC(O)CN3CCc4ccccc43)c3ccccc23)cc1 (configuration not stated) | ? | - | . | - | - | .
COc1cccc(-c2ccc3ncnc(NCCNC(C)=O)c3c2)c1 | . | -[0.501 µM] | . | . | . | .
COC(=O)[C@@]1(Cc2ccc(F)cc2)[C@H]2c3cc(C(=O)N(C)C)n(Cc4ccc(OC)c(OC)c4)c3C[C@H]2CN1C(=O)c1ccccc1 | ? | 50µM | - | - | ? | -
C=CCN(CC=C)Cc1c(O)ccc2c1oc(=O)c1ccccc12 | 8.9µM | . | - | ? | . | -
Cc1ccccc1CSc1nnc(NC(=O)Cc2cccs2)s1 | - | - | - | - | 71µM | -
CC(C)C[C@@H](CNCC(=O)[C@H](C)NC(=O)c1[nH]cnc1C(=O)N[C@H](CN)CC(C)C)NC(=O)c1nc[nH]c1C(=O)N[C@@H](C)C(=O)O | 56.2µM | . | - | - | . | -
CCOc1ccc(Nc2nc(C)c(NC(=O)c3cccc(OC)c3)c(Nc3ccc(OCC)cc3)n2)cc1 | ? | 11.2µM | . | - | ? | .
COc1ccc(-n2nc(C(=O)NCC(=O)Nc3ccccn3)c3ccccc3c2=O)cc1Cl | 31.6µM | -[0.0925 µM] | - | - | ? | -
COC(=O)c1cc2n3ccccc3c(C)c(-c3ccccc3)c-2c1C(=O)OC | ? | 45µM | - | ? | 45µM | ?
CCC(C(=O)NCc1ccccc1Cl)n1c(=O)c2cccn2c2ccccc21 (configuration not stated) | - | - | . | - | - | .
COc1cc(CNC(=O)c2cnc3c(-c4cccc(C)c4)c(C)nn3c2C)cc(OC)c1OC | - | - | . | - | - | .
COC(=O)c1cc2c(C)c(C)c3ccccn3c-2c1C(=O)OC | - | -[12.7 µM] | ? | - | - | ?
COC(=O)c1c[nH]n2c(=O)cc(CCl)nc12 | 79µM | - | - | - | ? | -
CCCn1c(SCC(=O)C(C)(C)C)nc2ccccc21 | - | 35µM | - | - | - | -
CC(C)CCn1nnc2sc(-c3ccccc3)cc2c1=O | - | - | . | - | - | .
CCN(CC)S(=O)(=O)c1ccc(C(=O)NCCCn2ccnc2)cc1 | - | - | - | - | - | -
Cc1c(NC(=O)CSc2nc3ccccc3[nH]2)c(=O)n(-c2ccccc2)n1C | - | - | - | - | . | -
